Screens: PubChem, National Center for Advancing Translational Sciences (NCATS)
L3MBTL1 block: blocks human L3MBTL1; 230,000 tested, 0.66% active; Q9Y468; AlphaScreen L3MBTL1–H3K9me1 peptide binding; Potency, µM (titrated, usually from 57.1 µM), without a hit: at the top dose activity, negative = inhibition, most hits filed as inhibitors; AID 485360; note: nearly all actives have a fitted effect of over 60% in size
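AlphaScreen assay: L3MBTL1 (50 nM final) was preincubated 30 min at room temperature with biotinylated H3(1-15)K9me1 peptide (75 nM final), then 30 min with library compounds; streptavidin donor and nickel chelate acceptor beads (10 ug/mL final) added, 30 min dark.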
BLM helicase inh: blocks DNA unwinding by human BLM helicase | P54132 | recombinant BLM DNA unwinding, fluorescence dequenching | Potency, µM (doses to about 56.1 µM), without a hit: top-dose activity change, negative = inhibition, actives largely listed as inhibitors | 350,000 tested, 0.2% active | AID 2528;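 note: plate controls were vehicle for no effect and no enzyme for full effect; nearly all actives have a fitted effect of over 35% in size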
RECQ1 inh: blocks DNA unwinding by human RECQ1; P46063; RECQ1 DNA unwinding, red fluorescence kinetic read; Potency, µM (highest dose often 57.3 µM), inactives show top-dose activity, negative = inhibition, hits mostly inhibitors; 240,000 tested, 0.54% active;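 note: plate controls were vehicle for no effect and no enzyme for full effect; nearly all actives have a fitted effect of over 30% in size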
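50 nM RECQ1T1 preincubated 15 min with compound in Tris pH 8.0 buffer with MgCl2, DTT, Tween-20 and 2.5 ug/ml poly(dI-dC); started with 200 nM TAMRA/BHQ-2 forked duplex and 2 mM ATP. Unwinding read as fluorescence (525/598 nm), two reads 2 h apart.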
APE1 inh-1: blocks human APE1 abasic DNA cleavage | 350,000 tested, 0.35% active | P27695 | recombinant APE1, TAMRA/BHQ-2 abasic DNA cleavage fluorescence | Potency, µM (titrated, usually from 65.8 µM), for inactives: top-dose activity change, negative = inhibition, usual class: inhibitors;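 note: plate controls were vehicle for no effect and reference inhibitor for full effect; nearly all actives have a fitted effect of over 55% in size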
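Endonuclease cleavage of a quenched abasic-site DNA duplex (50 nM) by APE1 (0.75 nM) was tracked by TAMRA dequenching. Compounds were preincubated with enzyme 15 min at room temperature; data normalized to buffer-only and DMSO wells plus NSC13755 control.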
WRN inhibitor: WRN helicase (human) inhibition. Potency, µM (doses to about 114 µM), for the others: top-dose activity change, negative = inhibition, hits mostly inhibitors. WRN helicase unwinding, fluorescent forked duplex, kinetic. AID 651768. 360,000 tested, 0.46% active. Q14191; note: nearly all actives have a fitted effect of over 55% in size
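Screening of the MLSMR collection measured strand separation of a quenched forked DNA duplex (100 nM) by 20 nM WRN with 2 mM ATP, all final. Compounds were preincubated with enzyme 15 min at room temperature.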
APE1 dye cs: counter-screen for APE1 inhibitors: DNA dye displacement. AID 2564. 480 tested, 7% active. Potency, µM (titrated, usually from 28.5 µM), for the others: at the highest dose activity change, negative = inhibition, most hits filed as inhibitors. shares compounds with APE1 inh-1. DNA fluorescent dye displacement counterscreen, fluorescence;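 note: loss of thiazole orange fluorescence as the dye is displaced from duplex DNA; 0% = ThO with dsDNA and no compound and -100% = ThO without dsDNA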
EndoIV counter: Endo IV (E. coli) inhibition counter-screen; shares compounds with APE1 inh-1; E. coli Endo IV, fluorogenic AP-site DNA cleavage; Potency, µM (titrated, usually from 27.1 µM), for the others: top-dose activity change, negative = inhibition, hits mostly inhibitors; 560 tested, 4% active; AID 2565;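 note: plate controls were uninhibited enzyme wells for no effect and no enzyme buffer wells for full effect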
APE1 inh-2: confirmation of inhibitors of human APE1 endonuclease. shares compounds with APE1 inh-1. purified APE1, fluorogenic abasic-site DNA cleavage. Potency, µM (titrated, usually from 57.1 µM), for inactives: at the top dose activity change, negative = inhibition, actives largely listed as inhibitors. 750 tested, 44% active. AID 2572; note: nearly all actives have a fitted effect of over 30% in size
APE1 FP inh: APE1 (human) DNA binding inhibition, fluorescence polarization; shares compounds with APE1 inh-1; 480 tested, 7% active; APE1 binding to TAMRA-labelled double-stranded DNA, fluorescence polarization displacement; AID 2573; Potency, µM (top dose mostly 28.5 µM), for inactives: at the top dose activity, negative = inhibition, actives largely listed as inhibitors
* marks the source's active call; other numbers are inactive results; i = inactive; ? = inconclusive; . = no result shown; [ ] = dose if it differs, or a comment. Hits are enriched below; roughly 0.92% of the tested compounds scored in any of these assays. Calls come from the whole dose curve; as a rule, active = well fitted curve in the direction sought with a large enough effect; inconclusive = small, poorly fitted or top-dose-only effect, or another doubt; inactive = no such curve, though single readings can be large; an effect the other way counts as inactive or inconclusive. Unless noted, % is set by controls: 0 for no effect and ±100 for the full control effect; potency is the fitted concentration of half-maximal effect.

SMILES | L3MBTL1 block | BLM helicase inh | RECQ1 inh | APE1 inh-1 | WRN inhibitor | APE1 dye cs | EndoIV counter | APE1 inh-2 | APE1 FP inh
C[C@@H]1OC2C3=C(C(=O)[C@H]4O[C@@H]4[C@H]3O)[C@@H]1[C@H]1[C@H](C)OC=C3[C@H](O)[C@H]4O[C@H]4/C(=N\OCc4ccccc4)[C@@]321 | . | -4.0%[12.4 µM] | i[11.5 µM] | -0.2%[12.4 µM] | . | . | . | . | .
Cc1ccc(C)c(NC(=O)CSc2nccn2-c2cccc(C)c2C)c1 | . | -8.8% | . | . | . | . | . | . | .
COc1ccc(OC)c(-c2csc(N(Cc3ccco3)C(=O)c3ccco3)n2)c1 | . | -16.1% | -6.7% | ? | ? | -11.0% | ? | ? | -2.6%
N=C1/C(=C\c2ccc(-c3cc(Cl)cc(Cl)c3)o2)C(=O)N=C2SC=C(c3ccccc3)N12 | -9.0% | 0.5% | -4.3% | 2.1% | 1.1% | . | . | . | .
CC(C)(CCCCCCCCCCC(C)(C)CC(=O)O)CC(=O)O | . | -6.0% | -1.6% | -3.1% | . | . | . | . | .
CC[n+]1ccc(/C=C2\Sc3ccccc3N2CCCS(=O)(=O)[O-])c2ccccc21 | -15.0% | -3.6% | -15.1% | ? | -6.0% | . | . | ? | .
Cc1c(Cl)cccc1NC(=O)CCS(=O)(=O)c1cccc2nsnc12 | . | 0.9% | . | . | . | . | . | . | .
O=C1/C(=C/c2ccc(O)c(O)c2)SC(=S)N1Nc1ccccc1 | . | ? | 14.1µM* | 69.7% | ? | . | . | . | .
CC(=O)C1=C(O)C(=O)N(Cc2ccccc2)C1c1ccco1 (stereo unspecified) | -23.9% | -5.8% | -14.5% | 1µM* | -5.1%[57.1 µM] | -5.4% | 5.3% | ? | 0.2%
O=C1C2CC=C(Cl)CC2C(=O)N1CCN1CCOCC1 (stereo unspecified) | . | 0.6% | i | 1.3% | -4.7% | . | . | . | .
CCOc1ccc2nc(N3CCN(C(=O)CS(=O)(=O)c4ccc(F)cc4)CC3)sc2c1 | . | -3.8% | . | . | . | . | . | . | .
N#C/C(=C/c1ccncc1)c1nc2ccccc2c(=O)[nH]1 | . | -16.5% | -9.6% | -2.4% | -26.2% | . | . | . | .
COc1ccc(C2=Nn3c(nnc3-c3cccc(OC)c3OC)SC2)c(OC)c1 | . | -6.4% | i | -2.9% | . | . | . | . | .
C#CCOCCOCCOCCNc1nc(N2CCN(C(=O)CCCCCCCCCCNC(=O)[C@H]([C@@H](C)CC)n3cc(CCCCCN)nn3)CC2)nc(N2CCN(C(=O)CCCCCCCCCCNC(=O)[C@H](CO)n3cc(CCCCCN)nn3)CC2)n1 | -10.0% | . | . | -29.7% | 56.2µM* | . | . | . | .
Cc1onc(-c2ccccc2)c1C(=O)Nc1sc2c(c1C(N)=O)CCC2 | ? | -12.7% | -9.5% | 8.6% | -17.1% | . | . | . | .
CCOC(=O)c1cnc(-n2nc(C)cc2C)nc1Nc1ccc(N(C)C)cc1 | 3.16µM* | 2.1% | -2.3% | 29.7% | -5.7% | . | . | . | .
